Source: PubChem
BoNT F protease: BoNT F light chain protease inhibition; Multiplex microsphere protease cleavage assay, flow cytometry; inhibition, % at 10 µM; hit rate 0.22% among 360,000; AID 588497; in the data active = inhibition above about 35%, passing the limit was not always enough; inconclusive = no clear call, values can overlap the other calls; also: plate controls were buffer without enzyme for full effect and enzyme alone for no effect
Anthrax LF prot: anthrax lethal factor protease inhibition. hit rate 0.12% among 360,000. P15917. multiplex microsphere protease cleavage assay, LF. inhibition, % at 10 µM; also: plate controls were buffer without enzyme for full effect and enzyme alone for no effect
Target sequence (P15917 whole entry, looked up): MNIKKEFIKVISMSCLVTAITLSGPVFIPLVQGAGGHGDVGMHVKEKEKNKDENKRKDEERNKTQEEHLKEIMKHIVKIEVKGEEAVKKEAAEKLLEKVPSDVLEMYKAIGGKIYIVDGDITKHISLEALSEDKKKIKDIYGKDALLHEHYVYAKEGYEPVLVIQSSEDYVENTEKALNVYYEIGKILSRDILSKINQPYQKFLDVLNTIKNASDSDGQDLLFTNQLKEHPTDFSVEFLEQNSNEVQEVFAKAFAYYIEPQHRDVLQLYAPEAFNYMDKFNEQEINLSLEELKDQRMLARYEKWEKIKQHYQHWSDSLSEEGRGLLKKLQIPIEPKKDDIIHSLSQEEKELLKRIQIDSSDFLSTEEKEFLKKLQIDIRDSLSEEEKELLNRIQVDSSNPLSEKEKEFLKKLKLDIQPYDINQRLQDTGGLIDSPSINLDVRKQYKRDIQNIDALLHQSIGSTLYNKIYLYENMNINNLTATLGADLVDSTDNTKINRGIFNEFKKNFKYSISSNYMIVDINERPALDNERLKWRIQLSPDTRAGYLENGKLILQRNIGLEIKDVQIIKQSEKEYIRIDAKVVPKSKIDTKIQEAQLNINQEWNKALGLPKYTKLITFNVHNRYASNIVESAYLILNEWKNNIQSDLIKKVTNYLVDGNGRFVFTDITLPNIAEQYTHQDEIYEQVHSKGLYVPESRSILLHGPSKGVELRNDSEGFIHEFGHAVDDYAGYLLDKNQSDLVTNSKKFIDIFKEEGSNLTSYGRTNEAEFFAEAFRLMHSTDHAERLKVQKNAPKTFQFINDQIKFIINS
BoNT A protease: inhibitors of Botulinum neurotoxin A light chain protease | inhibition, % at 10 µM | hit rate 0.17% among 360,000 | multiplex microsphere protease substrate cleavage, flow cytometry; also: plate controls were buffer without enzyme for full effect and enzyme alone for no effect
PriA SSB inh: K. pneumoniae PriA-SSBct interaction inhibition | AlphaScreen SSBct-PriA binding, biotinylated peptide | inhibition, % at 33 µM | hit rate 0.6% among 430,000 | AID 1272365; in the data active = inhibition mostly above about 37%, no sharp cut-off; inactive = mostly below about 20%;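 also: plate controls were negative control peptide for no effect and reference peptide for full effect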
Autofluor counter: compound fluorescence in toxin protease inhibitor counterscreen; compound autofluorescence counterscreen, microsphere flow cytometry; stronger effect = higher value; AID 624483; fluorescence intensity (concentration not given with the values); hit rate 3.1% among 360,000; in the data active = fluorescence intensity above about 16000; inconclusive = no clear call, values can overlap the other calls
An asterisk follows results filed as active. In the library only some 3.1% were active in any assay of this set; here they are far more common. Rule as the data show it, unless noted: active = inhibition above about 30%; inconclusive = no clear call, values can overlap the other calls; inactive = below that.

Results for O=C(Cc1csc(Nc2cccc(Cl)c2)n1)NCc1ccco1 ?
PriA SSB inh: 13

Results for CC12C=CC3(CN(Cc4ccccc4)C(=O)C3C1C(=O)NC1CC1)O2 (configuration not stated) ?
BoNT F protease: 1; Anthrax LF prot: 1; BoNT A protease: 0; PriA SSB inh: -13; Autofluor counter: 22134*

Results for O=S(=O)(NCc1ccccc1)c1cccc(S(=O)(=O)N2CCOCC2)c1 ?
BoNT F protease: 4; Anthrax LF prot: -1; BoNT A protease: 2; PriA SSB inh: -18; Autofluor counter: 21829*

How did N#CC1=C(N)Oc2cc(O)ccc2C1c1ccccc1 (configuration not stated) do in these assays?
BoNT F protease: 0; Anthrax LF prot: 0; BoNT A protease: 1; PriA SSB inh: -12; Autofluor counter: 21140*

What do the screens show for `Brc1ccc(-c2nc(-c3ccccc3)no2)o1`?
BoNT F protease: 2; Anthrax LF prot: -1; BoNT A protease: 2; PriA SSB inh: -53; Autofluor counter: 22544*

What do the screens show for `CCCNS(=O)(=O)CCCOc1ccc2c(c1)OCO2`?
PriA SSB inh: 12

What do the screens show for `CCOc1ccc(C(CC(=O)O)NC(=O)C23CC4CC(CC(C4)C2)C3)cc1` (configuration not stated)?
BoNT F protease: -7; Anthrax LF prot: 0; BoNT A protease: -5; PriA SSB inh: -2; Autofluor counter: 21930*

Results for CS(=O)(=O)c1ccc(NC(=O)CCCn2c(=O)[nH]c3ccsc3c2=O)cc1 ?
PriA SSB inh: -7

What do the screens show for `COc1ccccc1CNC(=O)c1ccccc1N(C)S(C)(=O)=O`?
BoNT F protease: 2; Anthrax LF prot: 0; BoNT A protease: 2; PriA SSB inh: -4; Autofluor counter: 19853*

What do the screens show for `Oc1c(N=Nc2ccccn2)ccc2ccccc12`?
BoNT F protease: -17; Anthrax LF prot: 12; BoNT A protease: 36*; PriA SSB inh: 49*; Autofluor counter: 6158

Results for CCOC(=O)c1ccc(NC(=O)N2CCN(S(C)(=O)=O)CC2)cc1 ?
BoNT F protease: -6; Anthrax LF prot: -6; BoNT A protease: -3; PriA SSB inh: -3; Autofluor counter: 17414*

How did COc1ccc(-c2nn3c(-c4ccc(F)cc4)nnc3s2)cc1 do in these assays?
BoNT F protease: 2; Anthrax LF prot: -2; BoNT A protease: 0; PriA SSB inh: -3; Autofluor counter: 4063

What do the screens show for `Cc1sc2nc(C3CC3)nc(SCC(=O)N3CCc4ccccc4C3)c2c1C`?
BoNT F protease: -2; Anthrax LF prot: 1; BoNT A protease: inconclusive; PriA SSB inh: 3; Autofluor counter: 23515*

What do the screens show for `O=C(/C=C/c1ccccc1Cl)Nc1ccc(-c2nc3ccccc3o2)cc1`?
PriA SSB inh: -8

How did C=CCn1c(COc2ccc(F)cc2)nnc1SCC(=O)N1CC(=O)Nc2ccccc21 do in these assays?
BoNT F protease: -4; Anthrax LF prot: 1; BoNT A protease: -4; PriA SSB inh: 4; Autofluor counter: 21515*

What do the screens show for `O=C(CNC(=O)OCc1ccccc1)Nc1ccccc1Cc1nc(-c2ccco2)no1`?
PriA SSB inh: -10

Results for COc1ccc(C2CC(c3ccccc3)=NN2S(=O)(=O)c2ccccc2)c(OC)c1 (configuration not stated) ?
BoNT F protease: 1; Anthrax LF prot: 0; BoNT A protease: -1; PriA SSB inh: -16; Autofluor counter: 5484

Results for Cc1sc2nc(SCc3ccccc3)n(Cc3ccco3)c(=O)c2c1C ?
BoNT F protease: -1; Anthrax LF prot: -3; BoNT A protease: 3; PriA SSB inh: -3; Autofluor counter: 15662

How did CC(C)(C)S(=O)(=O)c1cnc2c(-c3ccc(Cl)cc3)cnn2c1N do in these assays?
BoNT F protease: -7; Anthrax LF prot: 1; BoNT A protease: 0; PriA SSB inh: -7; Autofluor counter: 5860

What do the screens show for `O=C(Cc1cccc2ccccc12)N1CCCC(S(=O)(=O)c2ccc(F)cc2)C1` (configuration not stated)?
PriA SSB inh: 0

How did O=S(=O)(c1cc(-c2nc3ccccc3s2)ccc1Cl)N1CCCCCC1 do in these assays?
PriA SSB inh: -4

How did CCCCn1c(SCC(=O)NCc2ccco2)nc2c(sc3ccccc32)c1=O do in these assays?
BoNT F protease: -1; Anthrax LF prot: -1; BoNT A protease: inconclusive; PriA SSB inh: -1; Autofluor counter: 22504*

What do the screens show for `COC(=O)c1ccc(C(=O)N2CCC[C@H](Cc3nc(C4CC4)no3)C2)cc1`?
PriA SSB inh: 0

How did Fc1ccc(Oc2nnc(-c3ccccc3)c3ccccc23)cc1Cl do in these assays?
PriA SSB inh: -6

Results for COc1ccccc1-c1cc2c(=O)n(Cc3nc(-c4ccccc4Cl)no3)ccn2n1 ?
PriA SSB inh: -9

Results for O=C(NC1CCCC1)C1c2ccccc2C(=O)N1C1CCCCC1 (configuration not stated) ?
BoNT F protease: 1; Anthrax LF prot: 0; BoNT A protease: 2; PriA SSB inh: -14; Autofluor counter: 19915*

How did O=C(Cc1ccccc1)Nc1c2c(nn1-c1cccc(Cl)c1)CS(=O)(=O)C2 do in these assays?
BoNT F protease: 9; Anthrax LF prot: 1; BoNT A protease: 8; PriA SSB inh: -8; Autofluor counter: 20201*

How did Cc1ccccc1CSc1nnc(CNC(=O)c2cccc([N+](=O)[O-])c2C)o1 do in these assays?
PriA SSB inh: 14

Results for CSc1ccccc1N1CCN(C(=O)Nc2ccc3c(c2)NC(=O)CO3)CC1 ?
BoNT F protease: 0; Anthrax LF prot: -9; BoNT A protease: inconclusive; PriA SSB inh: 17; Autofluor counter: 21233*

What do the screens show for `CCOCN(C(=O)Cn1cnc2ccccc21)c1c(C)cccc1CC`?
BoNT F protease: -2; Anthrax LF prot: -5; BoNT A protease: 0; PriA SSB inh: -2; Autofluor counter: 5182

How did CN1C(=Cc2cc[n+](C)c3ccccc23)C=Cc2ccccc21 do in these assays?
PriA SSB inh: 34

Results for O=S(=O)(Nc1nccs1)c1ccc(NS(=O)(=O)c2cccs2)cc1 ?
BoNT F protease: 10; Anthrax LF prot: -15; BoNT A protease: 6; PriA SSB inh: -2; Autofluor counter: 19362*

What do the screens show for `O=C1CC(C2CCCC=C2N2CCOCC2)C(=O)N1` (configuration not stated)?
PriA SSB inh: -9

Results for CC(=O)N1CCN(C2=NC(=O)C(=C3CCCCC3)S2)CC1 ?
BoNT F protease: -2; Anthrax LF prot: -3; BoNT A protease: 0; PriA SSB inh: -12; Autofluor counter: 2410

How did Cc1csc(C(=O)N2CC(S(=O)(=O)c3ccc(F)cc3)C2)c1 do in these assays?
PriA SSB inh: -8

Results for Nn1c(SCC(=O)Nc2ccccc2F)nc2ccccc2c1=O ?
BoNT F protease: -2; Anthrax LF prot: 0; BoNT A protease: inconclusive; PriA SSB inh: 11; Autofluor counter: 16496*

Results for COc1cc(-c2noc(-c3nn(-c4ccccc4C)c(=O)c4ccccc34)n2)cc(OC)c1OC ?
PriA SSB inh: -16

What do the screens show for `c1csc(-c2nnc3ccccn23)c1`?
BoNT F protease: 9; Anthrax LF prot: -4; BoNT A protease: inconclusive; PriA SSB inh: 5; Autofluor counter: 18537*

How did CCOC(=O)CC1=Nc2ccccc2N=C(SCC(=O)NCc2ccc3c(c2)OCO3)C1 do in these assays?
PriA SSB inh: -14
